Compound activity as filed in PubChem.
Anthrax LF prot: blocks Bacillus anthracis lethal factor protease. 360,000 compounds, 0.12% hits. AID 588501. multiplex microsphere protease cleavage assay, LF. inhibition, % at 10 µM. P15917
Mtb FBA inh: inhibitors of M. tuberculosis fructose-bisphosphate aldolase; 360,000 compounds, 2.3% hits; inhibition, % at 1 µM; purified M. tuberculosis FBA, fluorescence read-out; in the data active means inhibition above about 27%
BoNT-F LC inh: inhibitors of Botulinum neurotoxin F light chain protease; Multiplex microsphere protease cleavage assay, flow cytometry; inhibition, % at 10 µM; 360,000 compounds, 0.22% hits; AID 588497; in the data active means inhibition above about 35%, passing the limit was not always enough; inconclusive means no clear call, values can overlap the other calls
BoNT A protease: inhibitors of Botulinum neurotoxin A light chain protease. AID 588499. multiplex microsphere protease substrate cleavage, flow cytometry. inhibition, % at 10 µM. 360,000 compounds, 0.17% hits
Bead autofluor: counter-screen for toxin protease inhibitors: compound fluorescence; compound autofluorescence counterscreen, microsphere flow cytometry; stronger effect = higher value; fluorescence intensity (concentration not given with the values); 360,000 compounds, 3.1% hits; AID 624483; in the data active means fluorescence intensity above about 16000; inconclusive means no clear call, values can overlap the other calls
GDH-TPI counter: GDH-TPI coupled enzyme inhibition counter-screen | inhibition, % at 4.8 µM | 360,000 compounds, 1.2% hits | GDH-TPI coupled enzyme counterscreen, NADH absorbance; in the data active means inhibition above about 30%
Large screens that a line does not name were inactive. The list is not random: actives were taken first. Their share in the collection is about 6.6%. Unless noted, no stated cut-off is given here; in the data, active means inhibition above about 30%; inconclusive means no clear call, values can overlap the other calls; inactive means below that.

COc1cc(/C=N/NC(=S)NCc2ccco2)cc(OC)c1OC	GDH-TPI counter 37
O=C(O)C1CC(=O)N(C2CCCCC2)C1c1ccccc1 (stereo unspecified)	BoNT-F LC inh inconclusive
COc1ccc(-c2cc3nc(C)cc(N4CCN(C(=O)c5cccnc5)CC4)n3n2)cc1	none
CC(C)C(=O)n1nc(-c2cccnc2)nc1NCc1cccs1	none
O=C(NCc1ccco1)c1cc(-c2ccc(F)cc2)on1	Bead autofluor 22220
CC(=O)c1cccc(NC(=O)c2cc(S(=O)(=O)N3CCCCC3)ccc2N2CCOCC2)c1	none
COCCCNC(=O)c1c(N)n(Cc2ccco2)c2nc3ccccc3nc12	Mtb FBA inh 118
CCc1ccc(N(CC(=O)NCc2ccco2)C(=O)CCC(=O)Nc2nccs2)cc1	none
CCOC(=O)c1ccc2c(c1)nc(COc1ccc(OC)cc1)n2CC	Bead autofluor 16133
CCCCc1cc(=O)oc2cc(O)ccc12	Mtb FBA inh active
COc1ccc(/C=C2\N=C(c3ccc(C)cc3)OC2=O)cc1	BoNT-F LC inh inconclusive
COCCNC(=S)N/N=C(\C)c1ccccc1O	GDH-TPI counter 31
N/C(=N\OC(=O)c1ccc(F)cc1)c1ccccc1	Bead autofluor 22601
COc1cc(C(=O)Nc2ccc(N(C)C)cc2)c([N+](=O)[O-])cc1OC	none
Cc1ccc(-n2ccc(=O)c(C(=O)Nc3ccc(S(=O)(=O)Nc4onc(C)c4C)cc3)n2)cc1	none
CC1(C)CC(=O)C=C(c2ccc(-c3ccccc3)cc2)C1	none
CCc1nc2c(OCc3ccc(C(F)(F)F)cc3)cccn2c1N(C)C(=O)c1ccncc1	none
CN(C)c1ccc(/C=N/NC(=O)c2ccc3c(c2)OCO3)cc1	GDH-TPI counter 42
COc1ccc(/C=N/NC(=O)CC(=O)NCc2cccnc2)c(OC)c1	none
Oc1ccc(N=Cc2ccc(-c3cccs3)s2)cc1	Mtb FBA inh active, Bead autofluor 16163, GDH-TPI counter 34.9
CCN(CC)C(=O)c1[nH]cnc1C(=O)Nc1ccccc1F	none
S=C(NCc1ccccc1)Nc1cccc(Cl)c1	none
COc1cc(/C=N/N2CCN(Cc3ccc(Cl)cc3)CC2)cc(Br)c1O	BoNT-F LC inh 36
Cc1ccc(N2CC(C(N)=O)CC2=O)cc1 (stereo unspecified)	BoNT A protease inconclusive, Bead autofluor 18778
CCN(CC)CCNC(=O)NC1CCCCC1	BoNT A protease inconclusive, Bead autofluor 22854
N#Cc1cc2cc3c(cc2nc1SCC(=O)N1CCOCC1)OCO3	none
CCCSc1nc2cc(OC)c(OC)cc2c(=N)n1CCCN1CCOCC1	none
O=C(CN1C(=O)C(=O)c2ccccc21)NC1CCCCC1	BoNT A protease inconclusive, Bead autofluor 21596
COC(=O)c1[nH]c2ccc(C)cc2c1NC(=O)CCN1CCN(Cc2ccc3c(c2)OCO3)CC1	Bead autofluor 22086
COc1ccccc1Cc1c(-c2ccco2)nc2ccc(Br)cn12	none (no result: GDH-TPI counter)
O=P(Nc1ccccc1)(Nc1ccccc1)Oc1cccc(Cl)c1	BoNT A protease inconclusive, Bead autofluor 17171
Cn1c(=O)c2c(ncn2CC(=O)OCC(=O)NCCc2ccccc2)n(C)c1=O	none
COc1ccccc1-[n+]1c(C)cc(/C=C2\Sc3ccccc3N2C)cc1C	Anthrax LF prot 40.1, BoNT A protease 87.7
OCCN(Cc1ccccc1)Cc1cccc(C(F)(F)F)c1	Bead autofluor 23013
COc1ccc(S(=O)(=O)N2CCC3(CC2)OCCN3S(=O)(=O)c2cccs2)cc1OC	Bead autofluor 20013
COc1ccc(CCN(C)C(=O)CSc2nccn2C)cc1OC	BoNT A protease inconclusive, Bead autofluor 19523
CN(C)Cc1ccccc1-c1cccc2nccn12	Mtb FBA inh 142
Cc1c(NC(=O)c2cc(-c3ccc(F)cc3)on2)c(=O)n(-c2ccccc2)n1C	none
c1ccc(-c2nc3ccccc3[nH]2)cc1	none
COc1cccc(CNc2ccc(Br)cn2)c1O	BoNT A protease inconclusive, Bead autofluor 24305
CC(C)Oc1ccc(C(=O)NCc2cccs2)cc1	BoNT A protease inconclusive, Bead autofluor 23288
O=C1NC2(CCCCC2)N=C1c1ccc(F)cc1	Bead autofluor 22118
NS(=O)(=O)c1ccc(N2N=C(c3ccccc3)CC2c2ccccc2Cl)cc1 (stereo unspecified)	Mtb FBA inh 187.6
CN1c2ccccc2C(O)=C(C(=S)Nc2ccccc2)S1(=O)=O	GDH-TPI counter 31
Cc1ncc(CC(=O)n2cc(C(=O)c3cc(F)ccc3O)cn2)s1	BoNT A protease inconclusive, Bead autofluor 24032
CCOC(=O)C1CCN(C(=O)Cc2c(F)cccc2Cl)CC1	none
CC(C)Oc1cc(F)ccc1-c1cc(C(=O)NCc2ccccn2)[nH]n1	none
O=C(NCC(c1ccco1)N1CCCC1)c1cccc(NS(=O)(=O)c2ccccc2)c1 (stereo unspecified)	Bead autofluor 16491
Cc1ccc2c(c1)Cc1nc3ccccc3nc1-2	Mtb FBA inh 57
COc1cccc(CCc2nnc(N)s2)c1	none (no result: Anthrax LF prot, BoNT-F LC inh, BoNT A protease, Bead autofluor)
c1ccc(-n2ncc3c(NCCN4CCOCC4)ncnc32)cc1	Bead autofluor 16340
COCCCn1c(C(=O)N2CCOCC2)cc2c(=O)n3ccccc3nc21	Mtb FBA inh active
COc1ccc(CN2CN=C(Nc3nc4ccccc4s3)NC2)cc1	Bead autofluor 23311
c1ccc(CN2CN=C(Nc3nc4ccccc4s3)NC2)cc1	Bead autofluor 16724
COc1ccccc1N1CCN(C2CCCCC2NS(=O)(=O)c2ccccc2)CC1 (stereo unspecified)	none
CSc1nn(CCc2ccncc2)c(=S)s1	none
O=C(COc1cccc(C(F)(F)F)c1)Nc1ccc(S(=O)(=O)N2CCCC2)cc1	Bead autofluor 25851
N#Cc1c(C(F)(F)F)cc(-c2ccccc2)nc1SCC(=O)Nc1sc2c(c1C#N)CCC2	none
CCC(C)Sc1ccc(-c2nc3ccc(C)cn3c2NCc2ccccc2)cc1OC (stereo unspecified)	Mtb FBA inh 115.9, GDH-TPI counter 42.4
CCN=C(NC#N)SCc1c(F)cccc1Cl	none
O=P(Nc1ccccc1)(Nc1ccccc1)Oc1ccccc1	none
CC1CCN(C(=O)c2ncn3c2c(=O)[nH]c2ccc(Br)cc23)CC1	none
COc1ccc(-n2c(COc3ccc(C)cc3)nnc2SCc2ccc(C#N)cc2)cc1	Bead autofluor 19083
O=C(O)COc1ccc2c3c(c(=O)oc2c1)CCCC3	none
Cc1ccc(-n2c([C@@H]3C[C@H]3c3ccccc3)n[nH]c2=S)cc1	none
CC(Oc1ccccc1F)c1nnc(SCC(=O)Nc2ccc(N3CCOCC3)cc2)o1 (stereo unspecified)	none
CCN(CC)C(=O)CSc1nc(N)c(C#N)c(-c2cccs2)c1C#N	BoNT A protease inconclusive, Bead autofluor 21936
Cc1ccc(NC(=S)N2CCCCC2CO)cc1C (stereo unspecified)	none
O=C(CCNc1n[nH]c(=O)[nH]c1=O)N/N=C/c1ccc(Cl)cc1	none
Cc1ccc(C)c2c1c1ccccc1n2C	BoNT-F LC inh inconclusive
